Screens (PubChem)
tim10-1 inh: inhibits growth of tim10-1 mutant yeast; S. cerevisiae tim10-1 ts strain growth, BacTiter-Glo, 24 h; inhibition, % at 20 µM; hit rate 2.2% among 330,000;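 active = inhibition of at least 40%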;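 note: mutant grown at 25 °C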
Mdm2 MdmX PPI: human Mdm2/MdmX binding inhibition | O15151+Q00987 | SaOS-2 split-luciferase Mdm2/MdmX complementation, luminescence | inhibition, % at 8 µM | hit rate 3% among 330,000;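 active = inhibition of at least 50% at 8 µM in the primary screen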
Target sequence (O15151 whole entry, looked up): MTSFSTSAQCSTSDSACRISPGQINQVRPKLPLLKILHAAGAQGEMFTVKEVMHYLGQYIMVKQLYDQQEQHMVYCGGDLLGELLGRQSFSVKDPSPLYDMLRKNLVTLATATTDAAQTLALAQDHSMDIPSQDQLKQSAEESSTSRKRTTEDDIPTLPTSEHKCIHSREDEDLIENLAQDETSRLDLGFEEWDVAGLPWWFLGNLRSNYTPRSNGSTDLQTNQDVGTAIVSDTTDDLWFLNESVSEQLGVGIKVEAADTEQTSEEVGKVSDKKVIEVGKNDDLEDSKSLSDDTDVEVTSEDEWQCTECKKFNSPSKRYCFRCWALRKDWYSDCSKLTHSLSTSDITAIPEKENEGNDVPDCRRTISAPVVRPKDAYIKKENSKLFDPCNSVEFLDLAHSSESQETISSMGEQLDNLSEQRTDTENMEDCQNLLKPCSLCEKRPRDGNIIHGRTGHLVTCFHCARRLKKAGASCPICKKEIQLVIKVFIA
Target sequence (Q00987 whole entry, looked up): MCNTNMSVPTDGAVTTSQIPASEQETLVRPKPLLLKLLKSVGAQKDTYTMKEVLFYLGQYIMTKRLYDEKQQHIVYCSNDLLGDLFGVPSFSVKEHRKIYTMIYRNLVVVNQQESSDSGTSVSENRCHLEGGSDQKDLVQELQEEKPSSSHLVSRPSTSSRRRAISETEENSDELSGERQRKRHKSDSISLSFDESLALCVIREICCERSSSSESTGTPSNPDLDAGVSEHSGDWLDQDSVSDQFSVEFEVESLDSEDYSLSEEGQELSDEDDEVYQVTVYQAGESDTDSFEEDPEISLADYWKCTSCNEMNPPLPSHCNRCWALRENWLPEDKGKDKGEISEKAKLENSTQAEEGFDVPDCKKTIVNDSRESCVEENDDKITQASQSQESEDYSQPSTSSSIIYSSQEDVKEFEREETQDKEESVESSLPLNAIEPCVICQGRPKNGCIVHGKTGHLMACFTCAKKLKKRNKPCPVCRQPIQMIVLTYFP
TIM10 inh: inhibits growth of TIM10 yeast strain; S. cerevisiae TIM10 strain growth, BacTiter-Glo luminescence, 24 h; inhibition, % at 10 µM; hit rate 1.4% among 330,000; AID 463195;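 active = inhibition of 40% or more at the single tested concentration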;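 note: wild-type TIM10 isogenic control strain grown at permissive 25 °C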
tim23-1 inh: inhibits growth of tim23-1 mutant yeast. S. cerevisiae tim23-1 growth, BacTiter-Glo luminescence, 24 h. inhibition, % at 20 µM. hit rate 1.3% among 330,000. AID 463212;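 active = growth inhibition of the mutant yeast at or above 50%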;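 note: temperature-sensitive mutant grown at 25 °C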
MPTP block: permeability transition pore inhibition; isolated mouse mitochondria, Ca2+ swelling absorbance, 30 min; inhibition, % at 10 µM; hit rate 1.4% among 360,000; AID 602449;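 active = inhibition of 50% or more, scaled per plate between neutral and stimulator controls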
tim10 confirm: confirmation of TIM10 yeast growth inhibitors. inhibition, % at 10 µM. hit rate 63% among 4,600. shares compounds with TIM10 inh. S. cerevisiae tim10 strain growth, BacTiter-Glo luminescence, 24 h;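 active = inhibition of yeast growth at or above a set limit in either of two replicates at 10 µM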; note: this counterscreen used the strain with wild-type TIM10
tim23-1 confirm: tim23-1 yeast growth inhibition, confirmed | shares compounds with tim23-1 inh | S. cerevisiae tim23-1 growth, BacTiter-Glo luminescence, 24 h | inhibition, % at 20 µM | hit rate 83% among 4,400 | AID 463218;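 active = inhibition above about 39% in either of two replicate wells at 20 µM, limit read from the data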;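 note: temperature-sensitive tim23-1 mutant grown at 25 °C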
Mdm2 MdmX conf: human Mdm2/MdmX binding inhibition, confirmed; inhibition, % at 8 µM; hit rate 55% among 10,000; luminescent assay; shares compounds with Mdm2 MdmX PPI; in the data active = inhibition above about 40%
FLuc counter: counter-screen for Mdm2/MdmX inhibitors: full-length luciferase; SaOS-2 full-length luciferase counterscreen, luminescence; hit rate 77% among 6,200; shares compounds with Mdm2 MdmX PPI; inhibition, % at 8 µM;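 active = mean inhibition at 8 µM reaching about 37%, which flags the compound as non-specific, limit read from the data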;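 note: p53-null SaOS-2 cells with luciferase driven by a doxycycline-inducible promoter; compound on cells about two nights before reading with doxycycline added after day one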
Large screens that a line does not name were inactive (follow-up assays come after a bar, where shown). The list is not random: actives were taken first. Their share in the collection is about 6.3%.

O=[N+]([O-])c1cc(Cl)cc(/C=N\Nc2ccccn2)c1O	Mdm2 MdmX PPI 70, TIM10 inh 41 | tim10 confirm inactive | Mdm2 MdmX conf 77 | FLuc counter 55
C=CCNc1nc(N)c([N+](=O)[O-])c(Nc2ccccc2OC)n1	Mdm2 MdmX PPI 59, TIM10 inh 41 | tim10 confirm 69 | Mdm2 MdmX conf inactive
OC(COc1ccc(OCc2ccccc2)cc1)CN1CCCCC1 (centres undefined)	none
CC(C)(C)c1cc(NCCCn2ccnc2)n2ncc(-c3ccc(Cl)cc3)c2n1	Mdm2 MdmX PPI 74, TIM10 inh 60 | tim10 confirm 60 | Mdm2 MdmX conf 43 | FLuc counter inactive
COc1ccc(-n2c(CCc3ccccc3)n[nH]c2=S)cc1	none
O=C1C(=O)N(CCS(=O)(=O)c2ccccc2)c2ccc(Cl)cc21	none
O=C(c1ccc(Br)cc1)C(CN1CCOCC1)c1ccccc1 (centres undefined)	Mdm2 MdmX PPI 91, TIM10 inh 51 | tim10 confirm 60 | Mdm2 MdmX conf 56 | FLuc counter inactive
NC(c1ccccc1)c1csc(Nc2ccc(C(=O)NCCCO)cn2)n1 (centres undefined)	none (no result: tim10-1 inh, Mdm2 MdmX PPI, TIM10 inh, tim23-1 inh)
CC(C)c1ccc2c(c1)C1(NN=C(c3ccccc3)S1)C(=O)N2 (centres undefined)	Mdm2 MdmX PPI 59, TIM10 inh 51, tim23-1 inh 50 | tim10 confirm 40 | tim23-1 confirm 54 | Mdm2 MdmX conf 69 | FLuc counter 69
COc1cc(C(=S)N2CCN(c3cccc(Cl)c3)CC2)ccc1O	Mdm2 MdmX PPI 55, TIM10 inh 41 | tim10 confirm 46 | Mdm2 MdmX conf 55 | FLuc counter 51
O=C(O)c1ccccc1C(=O)c1ccc(N2CCCC2)c([N+](=O)[O-])c1	none
O=c1[nH]c(=O)n(C2OC(CO)C(O)C2O)c2c1CCCC2 (centres undefined)	none (no result: tim10-1 inh, Mdm2 MdmX PPI, TIM10 inh, tim23-1 inh)
CCCCCCCCCCCCCCCC[n+]1ccc(/C=N/O)cc1	Mdm2 MdmX PPI 97, TIM10 inh 50, tim23-1 inh 51 | tim10 confirm inactive | tim23-1 confirm 49 | Mdm2 MdmX conf 100 | FLuc counter inactive
CC(C)(C)c1cc(C(c2cccnc2)N2CCN(CCO)CC2)cc(C(C)(C)C)c1O (centres undefined)	Mdm2 MdmX PPI 100, TIM10 inh 41 | tim10 confirm 54 | Mdm2 MdmX conf 76 | FLuc counter 58
COc1cccc(CC(=O)Nc2ccc(F)c(S(=O)(=O)N3CCOCC3)c2)c1	none (no result: tim10-1 inh, Mdm2 MdmX PPI, TIM10 inh, tim23-1 inh)
O=C(c1ccc(CS(=O)c2ccccc2Cl)o1)N1CCN(c2ccccc2)CC1 (centres undefined)	none
O=C(CCc1c[nH]c2ccccc12)N1CCN(S(=O)(=O)c2ccc([N+](=O)[O-])cc2)CC1	none (no result: tim10-1 inh, Mdm2 MdmX PPI, TIM10 inh, tim23-1 inh)
NS(=O)(=O)c1ccc(N2N=C(c3ccccc3)CC2c2cccc(F)c2)cc1 (centres undefined)	none (no result: tim10-1 inh, Mdm2 MdmX PPI, TIM10 inh, tim23-1 inh)
Cc1ccc(S(=O)(=O)N2C[C@H]3[C@H]4C(=O)N(c5ccccc5)C(=O)[C@H]4C[C@H](OC(=O)NCc4ccccc4F)[C@@]3(O)C2)cc1	none (no result: tim10-1 inh, Mdm2 MdmX PPI, TIM10 inh, tim23-1 inh)
CCOC(=O)N1CCN(C(=S)NC(=O)c2c(-c3c(Cl)cccc3Cl)noc2C)CC1	none | tim10 confirm inactive
Cc1ccc(S(=O)(=O)N2C(c3ccccc3)CC(=O)C3CN(S(=O)(=O)c4ccc(Cl)cc4)C(c4ccccc4)CC32)cc1 (centres undefined)	none (no result: tim10-1 inh, Mdm2 MdmX PPI, TIM10 inh, tim23-1 inh)
CCCCCCCCCCCCCCCC[n+]1ccc(C(N)=O)cc1	Mdm2 MdmX PPI 78, TIM10 inh 48 | tim10 confirm inactive | Mdm2 MdmX conf 77 | FLuc counter 57
CCOC(=O)c1ccc(NC(=O)c2c(N)n(Cc3ccccc3)c(=O)[nH]c2=O)cc1	Mdm2 MdmX PPI 96, TIM10 inh 98 | tim10 confirm inactive | Mdm2 MdmX conf inactive
COc1ccc(Cn2c(-c3ccc(C)cc3)c[n+]3ccccc23)cc1	Mdm2 MdmX PPI 62, TIM10 inh 42 | tim10 confirm 51 | Mdm2 MdmX conf inactive | FLuc counter 65
CCC(C)[C@H]1CNC(=O)C(=O)N1CCCCC1CCCCC1 (some centres undefined)	none (no result: tim10-1 inh, Mdm2 MdmX PPI, TIM10 inh, tim23-1 inh)
COCCN(C(=S)Nc1cc(C)cc(C)c1)C(C)c1cccs1 (centres undefined)	none
COc1cc(OC)c(C(=O)Nc2ccc(S(=O)(=O)N3CCCCC3)cc2)cc1OC	none
O=C(Nc1nc(-c2ccccn2)cs1)c1ccc2c(c1)OCCO2	none
Cc1ccc(C(=O)O/N=C(\N)Cc2ccc([N+](=O)[O-])cc2)c(Cl)c1	Mdm2 MdmX PPI 90, TIM10 inh 89, tim23-1 inh 88 | tim10 confirm 96 | tim23-1 confirm 65 | Mdm2 MdmX conf 60 | FLuc counter 43
COc1cccc(-c2csc(NC(=O)Nc3ccccc3)n2)c1	none
O=C(Nc1cccc(C(F)(F)F)c1)c1ccc2sc([C@@H]3O[C@H](CO)[C@H](O)[C@H](O)[C@H]3O)nc2c1	none (no result: tim10-1 inh, Mdm2 MdmX PPI, TIM10 inh, tim23-1 inh)
O=C1c2ccccc2C(=O)C1c1nccc2ccccc12	Mdm2 MdmX PPI 67, TIM10 inh 49 | tim10 confirm 47 | Mdm2 MdmX conf inactive
CC1CCCCN1S(=O)(=O)c1ccc(C(=O)N(CCCN(C)C)c2nc3ccc(Br)cc3s2)cc1 (centres undefined)	Mdm2 MdmX PPI 77 | tim10 confirm inactive | Mdm2 MdmX conf inactive | FLuc counter 61
Cc1ccc2c(c1)C(=O)C(=O)N2Cc1ccc(C(F)(F)F)cc1	Mdm2 MdmX PPI 72, TIM10 inh 41, tim23-1 inh 82 | tim10 confirm 58 | tim23-1 confirm 32 | Mdm2 MdmX conf inactive
Cc1cccc(C)c1NC(=O)Cn1cnc2c(=O)n(C)c(=O)n(C)c21	none
COc1ccc(-c2nnc(Sc3nc4ccccc4o3)c3ccccc23)cc1	Mdm2 MdmX PPI 66, TIM10 inh 42, tim23-1 inh 52 | tim10 confirm 36 | tim23-1 confirm 42 | Mdm2 MdmX conf 42 | FLuc counter 68
FC(F)(F)c1nnc(-c2ccccc2)nc1Sc1ccccc1	Mdm2 MdmX PPI 52, TIM10 inh 45 | tim10 confirm inactive | Mdm2 MdmX conf inactive
COc1ccc(NC(=O)c2cccc3c(-c4ccc(O)c(OC)c4)coc23)cc1	none (no result: tim10-1 inh, Mdm2 MdmX PPI, TIM10 inh, tim23-1 inh)
CCOC(=O)c1ccc(NC(=O)c2nc[nH]c2C(=O)NC[C@@H](C)O)cc1	none (no result: tim10-1 inh, Mdm2 MdmX PPI, TIM10 inh, tim23-1 inh)
Cc1cccc(NC(=S)N/N=C/c2ccc([N+](=O)[O-])s2)c1	Mdm2 MdmX PPI 67, TIM10 inh 58 | tim10 confirm 34 | Mdm2 MdmX conf inactive
CCCCCn1c(=S)[nH]c2ncccc2c1=O	none
OCCNc1nc(Nc2ccc(Br)cc2)nc2ccccc12	Mdm2 MdmX PPI 70, TIM10 inh 43 (no result: MPTP block) | tim10 confirm inactive | Mdm2 MdmX conf 55 | FLuc counter 67
Cc1ccc(F)c(S(=O)(=O)NC(=O)C2(C)CCN2C(=O)c2ccc(C(F)(F)F)nc2C)c1 (centres undefined)	none (no result: tim10-1 inh, Mdm2 MdmX PPI, TIM10 inh, tim23-1 inh)
CCOc1c(Br)cc(C(=O)Nc2cccc(S(=O)(=O)N3CCOCC3)c2)cc1OC	none (no result: tim10-1 inh, Mdm2 MdmX PPI, TIM10 inh, tim23-1 inh)
CCN1CCN(c2cc(C)c3cc(NC(=O)c4cccc(OC)c4)ccc3n2)CC1	none
